Measured values as given in PubChem BioAssay AID1159580 (chemical genetic matrix, 2015).
Several values for one entry are separate records, joined by “and”; a condition that tells them apart may be missing. Equal values may be shown once. Screen size: about 5,500 compounds; about 2,000 (36%) were called active. Roughly 18% stayed inconclusive and do not appear here. No stated cut-off is given here; in the data, active means normalized growth mostly below about 0.91 (no sharp cut-off); inconclusive means no clear call, values can overlap the other calls; inactive means mostly above about 0.92. The list shows a part of the results.

Test: chemical genetic growth profiling, strain panel (AID 1159580);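 further: tested at 20 µM; growth read once vehicle control cultures reached saturation at 30 °C; 1 = growth at the plate median or of vehicle wells; lower values mean less growth of the strain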
Settings: S. cerevisiae deletion strains, growth OD

Measured: normalized growth

CCCNC(=O)NS(=O)(=O)c1ccc(Cl)cc1
inactive: locus YAL013W, strain DEP1, hits give low values 1.01 and 0.978 | locus YAL021C, strain ccr4, hits give low values 1.02 | locus YAL026C, strain drs2, hits give low values 1.01 | locus YAL030W, strain snc1, hits give low values 1.01 | locus YAL040C, strain CLN3, hits give low values 1.09 | locus YBL061C, strain skt5, hits give low values 1.01 | locus YBR009C, strain hhf1, hits give low values 1.02 | locus YBR021W, strain FUR4, hits give low values 1.03 | locus YBR023C, strain chs3, hits give low values 1.02 | locus YBR171W, strain sec66, hits give low values 1.01 | locus YBR229C, strain ROT2, hits give low values 0.993 | locus YBR231C, strain swc5, hits give low values 1.01 | locus YBR279W, strain paf1, hits give low values 1.01 | locus YCL011C, strain gbp2, hits give low values 1 | locus YCL016C, strain dcc1, hits give low values 1.01 | locus YCL029C, strain bik1, hits give low values 1.01 | locus YCL061C, strain MRC1 (second series), hits give low values 0.997 | locus YCL069W, strain vba3, hits give low values 1.01 | locus YCR088W, strain abp1, hits give low values 0.996 | locus YDL005C, strain med2, hits give low values 1.01 | locus YDL035C, strain GPR1, hits give low values 1 | locus YDL040C, strain nat1, hits give low values 1.01 | locus YDL074C, strain BRE1, hits give low values 1.01 | locus YDL101C, strain DUN1, hits give low values 1.03 | locus YDL134C, strain PPH21, hits give low values 1 | locus YDL185W, strain tfp1, hits give low values 1 | locus YDL192W, strain arf1, hits give low values 1.03 | locus YDR001C, strain nth1, hits give low values 1.01 | locus YDR069C, strain doa4, hits give low values 1.03 | locus YDR101C, strain arx1, hits give low values 1.01 | locus YDR137W, strain rgp1, hits give low values 0.994 | locus YDR150W, strain NUM1, hits give low values 0.986 and 1 | locus YDR159W, strain sac3, hits give low values 1.01 | locus YDR162C, strain NBP2, hits give low values 0.984 | locus YDR195W, strain ref2 1.03 | locus YDR297W, strain sur2, hits give low values 1.02 | locus YDR318W, strain mcm21, hits give low values 1.01 | locus YDR334W, strain swr1, hits give low values 1.01 | locus YDR335W, strain msn5, hits give low values 1.02 | locus YDR363W, strain ESC2, hits give low values 0.97 | locus YDR388W, hits give low values 1.01 | locus YDR392W, strain spt3, hits give low values 1 | locus YDR502C, strain sam2, hits give low values 1.05 | locus YEL003W, strain gim4, hits give low values 1.02 | locus YEL037C, strain rad23, hits give low values 1.01 | locus YEL061C, strain CIN8 (second series), hits give low values 1.02 | locus YEL061C, strain CIN8, hits give low values 0.997 | locus YER002W, strain NOP16, hits give low values 1.01 | locus YER015W, strain faa2, hits give low values 1.02 | locus YER016W, strain bim1, hits give low values 0.989 | locus YER110C, hits give low values 0.998 | locus YER111C, strain swi4, hits give low values 1.02 | locus YER155C, strain BEM2 (second series), hits give low values 1.03 | locus YER155C, strain BEM2, hits give low values 1.01 | locus YER167W, strain BCK2, hits give low values 1 | locus YFR010W, strain ubp6, hits give low values 1.04 | locus YGL078C, strain dbp3, hits give low values 1.02 | locus YGL167C, strain pmr1, hits give low values 0.991 | locus YGL173C, strain kem1, hits give low values 1.02 | locus YGL227W, strain vid30, hits give low values 1.02 | locus YGL240W, strain doc1, hits give low values 1.03 | locus YGL248W, strain PDE1, hits give low values 1.03 | locus YGL253W, strain hxk2, hits give low values 1.01 | locus YGR135W, strain pre9, hits give low values 1.05 | locus YGR229C, strain SMI1, hits give low values 0.994 | locus YGR252W, strain gcn5, hits give low values 1.07 | locus YHR013C, strain ard1, hits give low values 1.05 | locus YHR027C, strain rpn1, hits give low values 1.01 | locus YHR030C, strain SLT2, hits give low values 0.991 and 1.01 | locus YHR079C, strain IRE1 (second series), hits give low values 1.01 | locus YHR079C, strain IRE1, hits give low values 0.986 | locus YHR094C, strain hxt1, hits give low values 1.01 | locus YHR129C, strain ARP1, hits give low values 1.01 | locus YHR142W, strain chs7, hits give low values 1.04 | locus YHR200W, strain rpn10, hits give low values 1.01 | locus YIL066C, strain RNR3, hits give low values 0.998 | locus YIL073C, strain SPO22, hits give low values 1.02 | locus YIL125W, strain kgd1, hits give low values 0.997 | locus YIR030C, strain dcg1, hits give low values 0.997 | locus YJL092W, strain hpr5, hits give low values 1 | locus YJL095W, strain BCK1 (second series), hits give low values 1.02 | locus YJL095W, strain BCK1, hits give low values 1.05 and 0.979 | locus YJL115W, strain asf1, hits give low values 1.02 | locus YJL129C, strain trk1, hits give low values 1.02 | locus YJL134W, strain LCB3, hits give low values 0.996 | locus YJL154C, strain vps35, hits give low values 1.01 | locus YJL164C, strain tpk1, hits give low values 1.01 | locus YJL166W, strain qcr8, hits give low values 1.01 | locus YJL168C, strain set2, hits give low values 1.01 | locus YJL187C, strain SWE1 (second series), hits give low values 1.03 | locus YJR043C, strain POL32, hits give low values 1 | locus YJR066W, strain TOR1, hits give low values 0.983 | locus YKL009W, strain mrt4, hits give low values 1.01 | locus YKL068W, hits give low values 0.984 | locus YKL085W, strain MDH1 (second series), hits give low values 0.979 | locus YKL085W, strain MDH1, hits give low values 0.979 | locus YKL160W, strain elf1, hits give low values 1.02 | locus YKR001C, strain vps1, hits give low values 0.992 | locus YKR026C, strain gcn3, hits give low values 0.99 | locus YKR091W, strain srl3, hits give low values 1.01 | locus YLL001W, strain dnm1, hits give low values 1.01 | locus YLL026W, hits give low values 1.02 | locus YLL041C, strain sdh2, hits give low values 0.991 | locus YLR027C, strain aat2, hits give low values 1.01 | locus YLR039C, strain RIC1, hits give low values 0.967 | locus YLR058C, strain SHM2, hits give low values 1.02 | locus YLR102C, strain apc9, hits give low values 1 | locus YLR113W, strain HOG1, hits give low values 0.99 | locus YLR221C, strain rsa3, hits give low values 1 | locus YLR258W, strain gsy2, hits give low values 1.01 | locus YLR262C, strain YPT6 (second series), hits give low values 1 | locus YLR262C, strain YPT6, hits give low values 0.977 | locus YLR268W, strain sec22, hits give low values 1.01 | locus YLR320W, strain mms22, hits give low values 1.02 | locus YLR330W, strain CHS5, hits give low values 1 | locus YLR342W, strain FKS1 (second series), hits give low values 0.984 | locus YLR342W, strain FKS1, hits give low values 1.02 | locus YLR357W, strain rsc2, hits give low values 1.03 | locus YLR370C, strain arc18, hits give low values 1.02 | locus YLR371W, strain rom2, hits give low values 0.997 | locus YLR384C, strain iki3, hits give low values 1.03 | locus YLR418C, strain cdc73, hits give low values 1.08 | locus YML016C, strain PPZ1, hits give low values 0.997 | locus YML032C, strain rad52, hits give low values 0.996 | locus YML120C, strain ndi1, hits give low values 1.02 | locus YML124C, strain tub3, hits give low values 0.997 | locus YMR058W, strain fet3, hits give low values 1 | locus YMR078C, strain ctf18, hits give low values 1 | locus YMR125W, strain sto1, hits give low values 1 | locus YMR129W, hits give low values 1.01 | locus YMR205C, strain PFK2, hits give low values 1.02 | locus YMR223W, strain ubp8, hits give low values 1.03 | locus YMR231W, strain pep5, hits give low values 1.01 | locus YMR263W, strain SAP30, hits give low values 0.991 | locus YMR307W, strain GAS1, hits give low values 1.09 | locus YNL067W, strain RPL9B, hits give low values 1.03 | locus YNL071W, strain lat1, hits give low values 1.03 | locus YNL128W, strain TEP1, hits give low values 1.01 | locus YNL153C, strain GIM3, hits give low values 1.02 and 1.01 | locus YNL175C, strain NOP13, hits give low values 1.02 | locus YNL183C, strain NPR1, hits give low values 0.935 | locus YNL197C, strain WHI3, hits give low values 1.02 | locus YNL209W, strain ssb2, hits give low values 1 | locus YNL224C, strain SQS1, hits give low values 0.983 | locus YNL233W, strain BNI4, hits give low values 1.02 | locus YNL248C, strain rpa49, hits give low values 1.09 | locus YNL250W, strain rad50, hits give low values 1 | locus YNL271C, strain bni1, hits give low values 1.01 | locus YNL298W, strain CLA4, hits give low values 0.99 | locus YNL307C, strain MCK1, hits give low values 1.01 | locus YNL322C, strain KRE1 (second series), hits give low values 1 | locus YNL322C, strain KRE1, hits give low values 0.988 | locus YNR049C, strain mso1, hits give low values 1.02 | locus YNR052C, strain pop2, hits give low values 1.01 | locus YOL012C, strain htz1 0.677 | locus YOL147C, strain pex11, hits give low values 0.996 | locus YOR001W, strain rrp6, hits give low values 1.02 | locus YOR061W, strain CKA2, hits give low values 1.01 | locus YOR069W, strain VPS5, hits give low values 0.992 | locus YOR070C, strain gyp1, hits give low values 1.01 | locus YOR080W, strain dia2, hits give low values 1.03 | locus YOR083W, strain WHI5 (second series), hits give low values 0.985 | locus YOR083W, strain WHI5, hits give low values 1.01 | locus YOR106W, strain vam3, hits give low values 1.01 | locus YOR136W, strain idh2, hits give low values 1 | locus YOR144C, strain elg1, hits give low values 1.01 | locus YOR184W, strain ser1, hits give low values 1.01 | locus YOR231W, strain MKK1, hits give low values 0.971 | locus YOR265W, strain rbl2, hits give low values 1.01 | locus YOR270C, strain vph1, hits give low values 1.01 | locus YOR290C, strain snf2, hits give low values 1.02 | locus YOR316C, strain cot1, hits give low values 1 | locus YPL051W, strain arl3, hits give low values 1.02 | locus YPL078C, strain atp4, hits give low values 1.02 | locus YPL106C, strain sse1, hits give low values 1.03 | locus YPL240C, strain hsp82, hits give low values 1.01 | locus YPL241C, strain CIN2, hits give low values 0.997 | locus YPL256C, strain CLN2, hits give low values 0.975 | locus YPR119W, strain clb2, hits give low values 0.999 | locus YPR141C, strain kar3, hits give low values 1 | locus YPR163C, strain tif3, hits give low values 1 | locus YPR167C, strain met16, hits give low values 1 | strain wtn01, hits give low values 1.01
